Data on 27 compounds can be found in PubChem BioAssay (Tox21).

A short description of experiment [1]: qHTS assay to identify small molecule antagonists of the thyroid receptor (TR) signaling pathway - cell viability counter screen (AID 743064). Also: nearly all actives have a fitted effect of over 50% in size. Also: potency is read from the fitted curve at half-maximal effect. An outline of the steps: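 Plate GH3.TRE-Luc cells; incubate 4 h at 37 °C; add compound, then T3 to 1 nM final; incubate 23.5 h; add CellTiter-Fluor; incubate 30 min at 37 °C, 5% CO2; read fluorescence.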
In general terms: In qHTS, concentration-response curves come from the screen itself.

Experiment [2] concerns thyroid hormone receptor (rat, GH3 cells). Put plainly: qHTS assay to identify small molecule agonists of the thyroid receptor (TR) signaling pathway (AID 743066; calls by dose curve).
The nature of experiment [3]: qHTS assay to identify small molecule antagonists of the estrogen receptor alpha (ER-alpha) signaling pathway - cell viability counter screen (AID 743074; calls by dose curve; also: nearly all actives have a fitted effect of over 45% in size).
Experiment [4] addresses Estrogen receptor (Homo sapiens) (UniProt P03372). Put plainly: qHTS assay to identify small molecule agonists of the estrogen receptor alpha (ER-alpha) signaling pathway (AID 743075; calls by dose curve).
Experiment [5] shares this target. In words: qHTS assay to identify small molecule agonists of the estrogen receptor alpha (ER-alpha) signaling pathway using the BG1 cell line (AID 743079). Also: nearly all actives have a fitted effect of over 20% in size. Also: potency is read from the fitted curve at half-maximal effect.
Experiment [6] is described as follows: qHTS assay to identify small molecule antagonists of the estrogen receptor alpha (ER-alpha) signaling pathway using the BG1 cell line - cell viability counter screen (AID 743081).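 Also: compound given together with 17beta-estradiol as the ER stimulus; series mostly up to about 70 µM; nearly all actives have a fitted effect of over 45% in size.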
For another experiment, the target named is Aromatase (Homo sapiens) (UniProt P11511). In words: qHTS assay to identify aromatase inhibitors (AID 743083). Also: series mostly up to about 70 µM; nearly all actives have a fitted effect of over 55% in size.
Experiment [7] in a line: qHTS assay to identify small molecule antagonists of the thyroid receptor (TR) signaling pathway (AID 743065). Also: nearly all actives have a fitted effect of over 55% in size. Also: potency is read from the fitted curve at half-maximal effect. As to activity, negative = inhibition: series mostly up to about 70 µM. An outline of the steps: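 GH3.TRE-Luc rat pituitary cells carrying two TR response elements driving luciferase were plated for 4 h, given compound plus 1 nM T3 (final), and incubated 23.5 h at 37 C. ONE-Glo luminescence measured reporter inhibition; CellTiter-Fluor fluorescence tracked cytotoxicity.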

The target of experiment [8] is Estrogen receptor (Homo sapiens) (UniProt P03372). In words: qHTS assay to identify small molecule antagonists of the estrogen receptor alpha (ER-alpha) signaling pathway (AID 743069; active = well fitted curve in the direction sought with a large enough effect in the signal ratio in the repeat runs, not every such curve was filed as active; the % refers to the signal ratio). The essentials:
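HEK293 cells stably carrying an ER-alpha-UAS-bla beta-lactamase reporter were pre-cultured overnight in 2% charcoal-stripped FBS medium. Test compounds in DMSO were added together with 17beta-estradiol for 18 hr at 37C. Read-out was fluorescence after 2 hr with LiveBLAzer B/G FRET substrate at room temperature.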

Experiment [9] can be described thus: qHTS assay to identify small molecule antagonists of the estrogen receptor alpha (ER-alpha) signaling pathway using the BG1 cell line (AID 743080; calls by dose curve; also: series mostly up to about 70 µM; nearly all actives have a fitted effect of over 25% in size). The essentials:
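Antagonist mode: compounds in DMSO were pinned onto BG1-Luc-4E2 cells alongside 17beta-estradiol agonist, incubated 21.5 h, and ERE-driven luciferase measured with ONE-Glo. Cytotoxicity was multiplexed using CellTiter-Fluor fluorescence.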

Inconclusive results are not listed. A number with no mark means an inactive call. The source made the active and inactive calls. Unless noted, calls follow the shape of the dose curve; as a rule, active = well fitted curve in the direction sought with a large enough effect in the repeat runs; inconclusive = weak or mixed curves; inactive = no such curve, though single readings can be large; an effect the other way counts as inactive or inconclusive.
% is scaled to controls: 0 for no effect and ±100 for the full control effect.

Estrogen receptor (Homo sapiens), sequence (P03372 whole entry, looked up): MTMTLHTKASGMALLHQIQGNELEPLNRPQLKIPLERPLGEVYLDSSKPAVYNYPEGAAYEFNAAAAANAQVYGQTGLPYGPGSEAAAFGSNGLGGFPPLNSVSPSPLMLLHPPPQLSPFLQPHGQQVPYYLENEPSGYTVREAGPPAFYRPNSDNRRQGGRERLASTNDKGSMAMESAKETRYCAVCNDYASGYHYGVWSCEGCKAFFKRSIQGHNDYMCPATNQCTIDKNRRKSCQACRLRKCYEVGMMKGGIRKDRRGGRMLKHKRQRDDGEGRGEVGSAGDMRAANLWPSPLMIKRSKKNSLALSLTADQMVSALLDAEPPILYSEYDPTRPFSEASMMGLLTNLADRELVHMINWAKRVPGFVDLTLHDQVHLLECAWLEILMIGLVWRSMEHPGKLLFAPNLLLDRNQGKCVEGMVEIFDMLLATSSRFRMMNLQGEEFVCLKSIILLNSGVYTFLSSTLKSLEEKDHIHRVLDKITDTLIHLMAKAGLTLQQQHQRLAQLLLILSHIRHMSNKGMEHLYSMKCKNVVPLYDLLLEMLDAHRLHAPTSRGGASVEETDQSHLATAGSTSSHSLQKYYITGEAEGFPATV
Aromatase (Homo sapiens), sequence (P11511 whole entry, looked up): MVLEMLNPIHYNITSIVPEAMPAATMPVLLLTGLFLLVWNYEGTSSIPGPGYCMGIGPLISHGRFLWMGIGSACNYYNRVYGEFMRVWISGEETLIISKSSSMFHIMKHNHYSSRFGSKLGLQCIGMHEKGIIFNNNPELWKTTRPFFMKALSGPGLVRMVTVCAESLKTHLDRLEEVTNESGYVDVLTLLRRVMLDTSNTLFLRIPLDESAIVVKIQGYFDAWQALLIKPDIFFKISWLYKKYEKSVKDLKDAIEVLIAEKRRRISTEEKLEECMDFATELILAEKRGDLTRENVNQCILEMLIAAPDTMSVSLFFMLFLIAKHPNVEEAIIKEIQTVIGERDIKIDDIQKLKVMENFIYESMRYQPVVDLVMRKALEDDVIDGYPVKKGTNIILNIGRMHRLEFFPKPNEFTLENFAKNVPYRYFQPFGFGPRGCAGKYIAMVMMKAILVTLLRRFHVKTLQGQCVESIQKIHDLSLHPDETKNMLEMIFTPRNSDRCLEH

For the compound `CCCCCCCCCCCCSC#N`, the Potency result (in [1]; in [4]; in experiment [5]; in [6]; with Aromatase (Homo sapiens)) was “inactive” each time. In addition, the outcome in [2] and in experiment [3] was inactive.

Consider `CCCCCO`, for which the Potency result (in experiment [1]; in experiment [4]; in experiment [5]; with Aromatase (Homo sapiens)) was “inactive” each time. For the same compound, the compound was classed as inactive in experiment [2] and in experiment [3].

On to `CC(=O)OCC(=O)[C@@]1(O)CC[C@H]2[C@@H]3CCC4=CC(=O)C=C[C@]4(C)[C@@]3(F)[C@@H](O)C[C@@]21C`, for which the Potency entry (in experiment [1]; in [6]; in the experiment with Aromatase (Homo sapiens)) was “inactive” in each case. The result in experiment [2] and in [3] was inactive.

Take `O=C(O)c1cccnc1Nc1cccc(C(F)(F)F)c1`: the Potency result (in experiment [1]; in experiment [4]; in experiment [5]; in experiment [6]; in the experiment with Aromatase (Homo sapiens)) was “inactive” throughout. Moreover, the compound was classed as inactive in experiment [2] and in experiment [3].

As for `CC(C)=CCCC(C)C=O` (centres undefined), the Potency result (in [1]; in [4]; in experiment [5]; in experiment [6]; with Aromatase (Homo sapiens)) was “inactive” throughout. Moreover, the outcome in [2] and in experiment [3] was inactive.

`Clc1cc(Cl)c2c(c1)N=C1CCCCCN1C2`: the Potency entry (in experiment [1]; in experiment [4]; in experiment [6]; with Aromatase (Homo sapiens)) was “inactive” each time. Moreover, the result in experiment [2] and in [3] was inactive. In addition, the Potency in experiment [5] is 23.7 µM (active).

For `c1ccc(-c2ccc(-c3ccccc3)cc2)cc1`, the Potency result in [1], in experiment [4] and in [6] was “inactive” each time. In addition, the outcome in experiment [2] and in experiment [3] was inactive. Further, in experiment [5], the Potency is 0.791 µM (active).

On to `OCCOc1cccc(OCCO)c1`, for which the Potency result (in experiment [1]; in experiment [6]; with Aromatase (Homo sapiens)) was “inactive” in each case. The compound was classed as inactive in experiment [2] and in experiment [3].

Consider `Sc1nc(S)nc(S)n1`, for which the Potency entry (in experiment [1]; in experiment [6]; in the experiment with Aromatase (Homo sapiens)) was “inactive” in each case. For the same compound, the compound was called inactive in experiment [2] and in experiment [3].

With `C[C@H](CN1CCCC1)C(=O)c1ccc(C(F)(F)F)cc1`, the Potency entry (in [1]; with Aromatase (Homo sapiens)) was “inactive” in each case. The compound was classed as inactive in [2] and in experiment [3].

Consider `CC1=C(C)C(=O)C(C(CCCCCC(=O)O)c2ccccc2)=C(C)C1=O` (centres undefined), for which the Potency entry (in experiment [7]; in [8]; in experiment [4]; in experiment [5]; in [6]; with Aromatase (Homo sapiens)) was “inactive” each time. The compound was classed as inactive in experiment [2] and in experiment [3].

With `CCCCCCCCCC(C)C=O` (centres undefined), the Potency result (in [1]; in experiment [6]; with Aromatase (Homo sapiens)) was “inactive” each time. The compound was called inactive in experiment [2] and in experiment [3].

Regarding `O=C(NC1CCN(CCc2c[nH]c3ccccc23)CC1)c1ccccc1`, the Potency in experiment [1] is 26.6 µM (active). Moreover, the outcome in experiment [2] and in experiment [3] was inactive. For the same compound, the Potency entry in the experiment with Aromatase (Homo sapiens) is “inactive”.

Consider `Cc1cc(C)n(CO)n1`, for which the Potency entry in experiment [1], in experiment [8], in [4], in experiment [5], in experiment [9] and in experiment [6] was “inactive” in each case. Moreover, the Potency entry in the experiment with Aromatase (Homo sapiens) is “inactive”. The compound was called inactive in experiment [3].

`NCCOCCOCCN`: the Potency result (in experiment [1]; in experiment [6]; with Aromatase (Homo sapiens)) was “inactive” in each case. Also, the compound was called inactive in [2] and in experiment [3].

Turning to `Clc1cccc(C(c2ccc3nc[nH]c3c2)n2ccnc2)c1` (centres undefined), the Potency result in [1], in [4] and in experiment [6] was “inactive” each time. The compound was called inactive in experiment [2].

With `COc1ccc(/C=C/S(=O)(=O)NC(=O)c2ccc(C)cc2Cl)cc1`, the Potency result (in experiment [1]; in experiment [6]; with Aromatase (Homo sapiens)) was “inactive” each time.

For `NC(=O)c1cc[n+](CC2=C(C(=O)[O-])N3C(=O)[C@@H](NC(=O)Cc4cccs4)[C@H]3SC2)cc1`, the compound was classed as inactive in experiment [3]. Also, the Potency result (in [4]; in experiment [5]; in experiment [9]; in experiment [6]; with Aromatase (Homo sapiens)) was “inactive” throughout.

Turning to `O=C(Nc1ccccc1)c1cc([N+](=O)[O-])ccc1Cl`, the Potency in experiment [7] is 61.1 µM (active). The compound was called inactive in experiment [2] and in [3]. Besides, the Potency entry (in experiment [4]; in experiment [6]; in the experiment with Aromatase (Homo sapiens)) was “inactive” throughout.

As for `CCCCCCCCCCCCCCCCCCCl`, the activation in [2] was 7.57% [at 8.08 µM]; in experiment [4], -1.63% [at 6.71 µM]; in experiment [5] it was -11% [at 8.47 µM]. Besides, the activity, negative = inhibition in [8] is -5.29% [at 6.71 µM]; with Aromatase (Homo sapiens), 13.8% [at 8.47 µM]. In [3], the activity, negative = cytotoxicity is -22.2% [at 6.72 µM]. Further, the activity change, negative = cytotoxicity in [6] is -0.138% [at 8.47 µM].

`CC(C)(C)NCC(O)COc1ccc(NC(=O)NC2CCCCC2)cc1` (centres undefined): the call in [2] and in experiment [3] was inactive. Besides, the Potency result (in [8]; in experiment [4]; in experiment [6]; in the experiment with Aromatase (Homo sapiens)) was “inactive” in each case.

For `C[Si](C)(C)O[Si](C)(C)O[Si](C)(C)C`, the Potency result (in [7]; in experiment [6]; with Aromatase (Homo sapiens)) was “inactive” each time. The compound was called inactive in experiment [2] and in [3].

Consider `O=c1c2ccccc2oc2ccccc12`, for which the Potency result (in experiment [7]; in experiment [4]; in [6]; with Aromatase (Homo sapiens)) was “inactive” each time. In addition, the call in experiment [2] was inactive. In experiment [5], the Potency is 48.6 µM (active).

`CC(Cc1ccccc1)(NC(=O)CN)c1ccccc1` (centres undefined): the result in experiment [2] and in experiment [3] was inactive. For the same compound, the Potency entry (in [8]; in [4]; in experiment [5]; in experiment [9]; in [6]; in the experiment with Aromatase (Homo sapiens)) was “inactive” in each case.

Turning to `Clc1nc2ccccc2nc1Cl`, the Potency entry (in experiment [7]; in experiment [4]; in [5]; in experiment [6]; with Aromatase (Homo sapiens)) was “inactive” in each case. Moreover, the result in experiment [2] and in experiment [3] was inactive.

As for `CCOC(=O)CC(O)(CC(=O)OCC)C(=O)OCC`, the outcome in experiment [2] and in [3] was inactive. For the same compound, the Potency entry (in experiment [4]; in [5]; in experiment [9]; in [6]; with Aromatase (Homo sapiens)) was “inactive” throughout.

In the case of `CCCc1ccc(OC)cc1`, the compound was classed as inactive in experiment [3]. Further, the Potency entry (in experiment [4]; in [9]; in experiment [6]; in the experiment with Aromatase (Homo sapiens)) was “inactive” each time.
